Test [1] in a line: A CellTox Green Cytotoxicity Assay to monitor cytotoxicity in HepG2 cells - 0 hour (AID 1224882). Further: nearly all actives have a fitted effect of over 35% in size. The method, boiled down:
(§1)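 Continuous culture of HepG2 cells with a membrane-impermeant DNA dye; rising fluorescence marks dead cells. Compound exposure lasted up to 40 h at 37 C, with reads every 8 h from 0 h.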

Test [2] can be described thus: A CellTox Green Cytotoxicity Assay to monitor cytotoxicity in HepG2 cells - 32 hour (AID 1224883). Further: nearly all actives have a fitted effect of over 50% in size. The method, boiled down:
as §1

Test [3] can be described thus: A CellTox Green Cytotoxicity Assay to monitor cytotoxicity in HEK293 cells - 8 hour (AID 1224884). Further: nearly all actives have a fitted effect of over 35% in size. The essentials: (§2)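 Each value comes from one timepoint of a single continuous run in which HEK293 cells with CellTox Green were exposed to compound for up to 40 h at 37 C, dye fluorescence rising with cell death.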
A short description of test [4]: qHTS RealTime-Glo MT Cell Viability Assay in HepG2 cells - 16 hour (AID 1224885). Further: nearly all actives have a fitted effect of over 50% in size. The method, boiled down: (§3)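 Luminescence read-out: viable HepG2 cells reduce a prosubstrate to a NanoLuc substrate, giving a signal proportional to live cell number. Reads taken at 0, 8, 16, 24, 32 and 40 h of compound exposure at 37 C.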
Test [5] can be described thus: qHTS RealTime-Glo MT Cell Viability Assay in HEK293 cells - 24 hour (AID 1224886). Further: top concentration of the series differs between compounds; nearly all actives have a fitted effect of over 50% in size. The essentials: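 Nonlytic real-time viability readout: viable cells convert prosubstrate to NanoLuc substrate, giving luminescence proportional to live cell number. HEK293, 600 cells/well, compound added after 5 h, continuous culture at 37 C.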
Background: Quantitative high-throughput screening tests each substance at several concentrations.

The nature of test [6]: qHTS RealTime-Glo MT Cell Viability Assay in HEK293 cells - 8 hour (AID 1224887). Further: top concentration of the series differs between compounds; nearly all actives have a fitted effect of over 50% in size. The method, boiled down: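 qHTS format; HEK293 cells with NanoLuc/prosubstrate reagent, 37 C/5% CO2 for 5 h pre-dosing; compounds 23 nL in DMSO; luminescence at each time point reflects viable cells.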
Test [7] can be described thus: A CellTox Green Cytotoxicity Assay to monitor cytotoxicity in HEK293 cells - 16 hour (AID 1224888). Further: nearly all actives have a fitted effect of over 35% in size. The method, boiled down:
as §2

The nature of test [8]: qHTS RealTime-Glo MT Cell Viability Assay in HepG2 cells - 0 hour (AID 1224889). Further: nearly all actives have a fitted effect of over 50% in size. The essentials:
as §3

Test [9] in a line: A CellTox Green Cytotoxicity Assay to monitor cytotoxicity in HepG2 cells - 8 hour (AID 1224890). Further: nearly all actives have a fitted effect of over 45% in size. The method, boiled down:
as §1

Test [10] is described as follows: qHTS assay to identify small molecule antagonists of the estrogen receptor alpha (ER-alpha) signaling pathway using the BG1 cell line in the presence of 0.1 nM 17-beta-estradiol - cell viability counter screen (AID 1259241). Further: nearly all actives have a fitted effect of over 40% in size. The method, boiled down: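 Cytotoxicity counter-screen: live-cell protease activity measured by fluorescence (30 min reagent step) in the same wells. Cells were VM7Luc4E2 with endogenous ER-alpha and ERE-driven luciferase, treated 22 hr at 37C alongside 0.1 nM 17beta-estradiol final.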

Test [11] is described as follows: qHTS assay to identify small molecule antagonists of the androgen receptor (AR) signaling pathway using the MDA cell line in the presence of 0.5 nM R1881 - cell viability counter screen (AID 1259242). Further: nearly all actives have a fitted effect of over 45% in size. The method, boiled down: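 Fluorescence from CellTiter-Fluor, which reports protease activity of live cells, was read 30 min after reagent addition to MDA-kb2 cells that had been incubated 16 hr with compound and 0.5 nM R1881.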

The target of test [12] is Estrogen receptor (Homo sapiens) (UniProt P03372). Kind of test: qHTS assay to identify small molecule antagonists of the estrogen receptor alpha (ER-alpha) signaling pathway using the BG1 cell line in the presence of 0.1 nM 17-beta-estradiol (AID 1259244). Further: nearly all actives have a fitted effect of over 50% in size. The method, boiled down:
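Quantitative high-throughput screen in VM7Luc4E2 cells: compound plus 0.1 nM E2 (final), 22 h, 37C, 5% CO2; ONE-Glo added, 30 min room temperature, luminescence measured.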

Test [13] can be described thus: qHTS assay to identify small molecule HDAC inhibitors (AID 1259364). Further: top concentration of the series differs between compounds; nearly all actives have a fitted effect of over 45% in size. The essentials: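 Endogenous HDAC class I/II activity was measured in wild-type HCT-116 cells by HDAC-Glo luminescence after 2 h compound treatment.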
Test [14] is described as follows: qHTS assay to identify small molecule HDAC inhibitors - cell viability counter screen (AID 1259365). The method, boiled down: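 CellTiter-Glo luminescence (30 min, room temperature) reported viability after a 2 h compound exposure at 37 C. Cells: wild-type HCT-116, 1,500 per well, seeded the night before.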
The nature of test [15]: qHTS assay to identify small molecule agonists of the sonic hedgehog signaling (Shh) pathway - cell viability counter screen (AID 1259366). Further: nearly all actives have a fitted effect of over 50% in size. The method, boiled down:
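Cytotoxicity counter screen: CellTiter-Fluor reagent added after 23 h compound exposure, then 1 h at 37C and fluorescence read. Cells were 3T3 Gli1-Luc, seeded 2,000 per well and dosed 4 h post-plating.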

A short description of test [16]: qHTS assay to identify small molecule antagonists of the sonic hedgehog signaling (Shh) pathway - cell viability counter screen (AID 1259367). Further: nearly all actives have a fitted effect of over 55% in size. The essentials: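 Using CellTiter-Fluor, viability of Gli1-Luc reporter 3T3 cells is read by fluorescence in the wells used for the Shh luciferase assay. Treatment lasts 23 hr with conditioned medium, then reagent 1 hr at 37C.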

The nature of test [17]: qHTS assay to identify small molecule agonists of the sonic hedgehog signaling (Shh) pathway (AID 1259368; calls by dose curve;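 further: NIH/3T3-derived 3T3Gli1-Luc cells carrying a stable Gli1-driven firefly luciferase reporter; series mostly up to about 92 µM; nearly all actives have a fitted effect of over 15% in size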). The method, boiled down:
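Luminescent signal was taken as a measure of Gli1-controlled luciferase expression in stably transfected NIH/3T3-derived cells that had been treated for 24 hr with compounds delivered in DMSO.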

Test [18] in a line: qHTS assay to identify small molecule antagonists of the sonic hedgehog signaling (Shh) pathway (AID 1259369; calls by dose curve; further: nearly all actives have a fitted effect of over 45% in size; further: potency means the concentration at half of the fitted maximal effect). The method, boiled down: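 Screening used 3T3Gli1-Luc cells at 2,000 per well, compounds delivered in DMSO, and conditioned medium as agonist stimulus; plates incubated 24hr at 37 C and 5% CO2 before a 30min luciferase step.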
The nature of test [19]: qHTS assay to identify small molecule phospholipidosis (PLD) inducers (AID 1259344; active means well fitted curve in the direction sought with a large enough effect; an effect the other way counts as inactive or inconclusive). The method, boiled down: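 Fluorescent phospholipid staining (LipidTOX Red) measured by automated microscopy in fixed HepG2 cells after 24 h treatment; nuclei counterstained with Hoechst 33342; amiodarone as reference inducer.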
The target of test [20] is Androgen receptor (Homo sapiens) (UniProt P10275). Kind of test: qHTS assay to identify small molecule antagonists of the androgen receptor (AR) signaling pathway using the MDA cell line in the presence of 0.5 nM R1881 (AID 1259243). Further: nearly all actives have a fitted effect of over 50% in size. The method, boiled down: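 Inhibition of R1881 (0.5 nM final) induced reporter signal was measured in human MDA-kb2 cells; note the MMTV promoter also responds to GR. Exposure lasted 16 hr at 37C.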

Values without a mark were called inactive. Results filed as inconclusive are left out. Active and inactive are the calls of the source. Unless noted, the call rests on the fitted dose curve; in most records, active means well fitted curve in the direction sought with a large enough effect in the repeat runs; inconclusive means weak or mixed curves; inactive means no such curve, though single readings can be large; an effect the other way counts as inactive or inconclusive.

Sequence of Estrogen receptor (Homo sapiens) (P03372 whole entry, looked up): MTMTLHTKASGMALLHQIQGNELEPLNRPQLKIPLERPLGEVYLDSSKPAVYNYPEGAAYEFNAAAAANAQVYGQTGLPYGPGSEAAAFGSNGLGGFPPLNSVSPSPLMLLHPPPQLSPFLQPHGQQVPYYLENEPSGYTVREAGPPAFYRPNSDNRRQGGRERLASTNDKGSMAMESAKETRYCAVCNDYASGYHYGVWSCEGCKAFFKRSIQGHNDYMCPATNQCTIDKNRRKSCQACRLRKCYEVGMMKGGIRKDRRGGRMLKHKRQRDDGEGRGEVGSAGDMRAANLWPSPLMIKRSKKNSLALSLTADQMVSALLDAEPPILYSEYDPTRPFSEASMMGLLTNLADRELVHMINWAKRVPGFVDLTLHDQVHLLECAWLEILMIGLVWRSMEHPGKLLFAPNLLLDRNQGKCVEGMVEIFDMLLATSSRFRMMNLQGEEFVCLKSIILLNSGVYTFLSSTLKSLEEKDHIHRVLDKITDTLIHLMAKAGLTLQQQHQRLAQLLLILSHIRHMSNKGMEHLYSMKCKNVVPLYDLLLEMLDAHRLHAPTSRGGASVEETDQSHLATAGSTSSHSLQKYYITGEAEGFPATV
Sequence of Androgen receptor (Homo sapiens) (P10275 whole entry, looked up): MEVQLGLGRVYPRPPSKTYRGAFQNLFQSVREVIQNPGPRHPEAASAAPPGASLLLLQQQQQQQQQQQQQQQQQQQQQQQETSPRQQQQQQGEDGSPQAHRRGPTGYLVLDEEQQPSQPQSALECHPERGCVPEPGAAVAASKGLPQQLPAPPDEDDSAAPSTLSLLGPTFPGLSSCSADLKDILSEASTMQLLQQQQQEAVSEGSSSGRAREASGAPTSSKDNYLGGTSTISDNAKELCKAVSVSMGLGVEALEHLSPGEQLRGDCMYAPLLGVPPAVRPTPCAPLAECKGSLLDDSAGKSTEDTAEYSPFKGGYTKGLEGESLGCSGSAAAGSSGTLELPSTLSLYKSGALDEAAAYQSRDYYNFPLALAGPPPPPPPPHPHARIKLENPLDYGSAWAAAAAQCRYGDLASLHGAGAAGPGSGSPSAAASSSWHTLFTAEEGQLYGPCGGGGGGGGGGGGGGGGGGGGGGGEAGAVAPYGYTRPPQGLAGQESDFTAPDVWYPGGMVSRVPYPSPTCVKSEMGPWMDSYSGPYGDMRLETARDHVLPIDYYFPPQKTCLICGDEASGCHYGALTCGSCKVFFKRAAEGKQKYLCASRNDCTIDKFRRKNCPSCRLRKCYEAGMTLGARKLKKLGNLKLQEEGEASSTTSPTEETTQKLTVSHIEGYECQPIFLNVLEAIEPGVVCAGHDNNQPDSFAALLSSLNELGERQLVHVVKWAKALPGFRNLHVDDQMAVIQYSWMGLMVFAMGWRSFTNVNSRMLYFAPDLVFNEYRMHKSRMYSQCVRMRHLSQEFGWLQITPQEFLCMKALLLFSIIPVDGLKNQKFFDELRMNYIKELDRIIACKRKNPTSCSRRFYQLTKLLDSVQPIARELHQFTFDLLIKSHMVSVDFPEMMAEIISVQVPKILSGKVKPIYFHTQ

Take `OC[C@@H](O)[C@@H](O)CO`: the Potency entry in test [1], in [2], in test [3], in [4], in [5] and in test [6] was “inactive” throughout. Also, the Potency result in test [7], in [8], in test [9], in test [10], in test [11] and in [12] was “inactive” throughout. For the same molecule, the Potency entry in test [13], in test [14], in test [15], in test [16], in test [17] and in test [18] was “inactive” in each case.

For the molecule `CC(C)NC[C@@H](O)COc1ccc(CC(N)=O)cc1`, the Potency result in test [1], in test [2], in test [3], in [4], in [5] and in test [6] was “inactive” each time. Also, the Potency entry in [7], in test [8], in test [9], in [10], in [11] and in test [12] was “inactive” throughout. Further, the Potency result in test [19], in test [13], in [14], in test [16] and in [17] was “inactive” in each case.

Turning to `O=[N+]([O-])c1cccc(C(F)(F)F)c1`, the Potency result in test [1], in [2], in [3], in test [4], in test [5] and in test [6] was “inactive” throughout. Besides, the Potency result in test [7], in test [8], in [9], in test [10], in test [11] and in test [12] was “inactive” in each case. Also, the Potency entry in [13], in test [14], in test [15], in test [16] and in test [17] was “inactive” each time.

`OC/C=C/CO`: the Potency entry in test [1], in [2], in [3], in test [4], in test [5] and in test [6] was “inactive” in each case. Further, the Potency entry in test [7], in test [8], in test [9], in test [10], in test [11] and in test [12] was “inactive” each time. For the same molecule, the Potency entry in [13], in test [14], in test [15], in test [16], in test [17] and in [18] was “inactive” throughout.

Take `NC(=O)c1cccc([N+](=O)[O-])c1`: the Potency entry in test [1], in test [2], in test [3], in test [4], in test [5] and in test [6] was “inactive” in each case. In addition, the Potency entry in test [7], in test [8], in [9], in test [10], in test [11] and in test [20] was “inactive” throughout. The Potency entry in [12], in test [13], in test [14], in [15], in test [16] and in test [17] was “inactive” in each case. Moreover, in test [18], the Potency entry was “inactive”.

For the molecule `C#C[C@]1(O)CC[C@H]2[C@@H]3[C@H](C)CC4=C(CCC(=O)C4)[C@H]3CC[C@@]21C`, the Potency result in test [1], in test [2], in test [3], in [4], in test [5] and in test [6] was “inactive” in each case. The Potency result in test [7], in [8], in test [9], in test [10], in test [11] and in test [12] was “inactive” in each case. In addition, the Potency entry in test [19], in test [14], in [15] and in test [17] was “inactive” each time. In addition, in test [18], the Potency is 29.8 µM (active).

Turning to `O=C(O)Cc1ccc2c(c1)C(=O)c1ccccc1CO2`, the Potency entry in [1], in test [2], in test [3], in [4], in [5] and in [6] was “inactive” throughout. Also, the Potency entry in [7], in test [8], in [9], in test [10], in test [11] and in test [12] was “inactive” throughout. Further, the Potency result in test [13], in [14], in test [16], in [17] and in [18] was “inactive” throughout.
